Screening data from PubChem BioAssay.
The entries come from a sample that favours hits as a whole.
STK33 kin inh = inhibitors of human STK33 kinase. ADP-Glo luminescence, MBP substrate. Q9BYT3. inhibition, % at 12.5 µM. AID 2322. hit rate 0.44% among 27,000; in the data active = inhibition above about 20%; inconclusive = no clear call, values can overlap the other calls
Target sequence (Q9BYT3 whole entry, looked up): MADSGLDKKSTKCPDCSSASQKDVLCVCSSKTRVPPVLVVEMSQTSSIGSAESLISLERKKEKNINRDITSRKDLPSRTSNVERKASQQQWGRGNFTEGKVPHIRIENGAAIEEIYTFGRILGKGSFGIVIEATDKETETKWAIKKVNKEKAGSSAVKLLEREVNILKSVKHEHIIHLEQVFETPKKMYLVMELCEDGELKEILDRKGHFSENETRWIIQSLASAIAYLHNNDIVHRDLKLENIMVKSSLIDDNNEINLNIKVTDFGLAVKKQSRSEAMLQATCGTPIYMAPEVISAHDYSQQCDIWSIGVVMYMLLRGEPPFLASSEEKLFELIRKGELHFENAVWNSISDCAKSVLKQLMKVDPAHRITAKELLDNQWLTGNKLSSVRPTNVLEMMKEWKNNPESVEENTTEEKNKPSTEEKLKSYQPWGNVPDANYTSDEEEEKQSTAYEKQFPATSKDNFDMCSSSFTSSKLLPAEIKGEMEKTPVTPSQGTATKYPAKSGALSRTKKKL
PD-1 reversal = activators reversing PD-1 mediated T-cell inhibition. primary human CD4 T cells, PD-L1 beads, CellTiter-Glo 96 h. activation, % (no concentration beside the values). 29,000 tested, under 10 active. AID 2316; call rule not given here;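 note: 0% = median vehicle wells and 100% = positive control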
NOMO-1 viab = STK33 inhibitor candidate reducing NOMO-1 cell viability; inhibition, % (concentration not given with the values); NOMO-1 AML viability, CellTiter-Glo luminescence, 72 h; hit rate 7.5% among 37,000; in the data active = inhibition above about 80%; inconclusive = no clear call, values can overlap the other calls
* hit, by the source's call; ? = inconclusive; . = no result given; ! = a repeat was not active.

SMILES	STK33 kin inh	PD-1 reversal	NOMO-1 viab
CC(=O)C1=C(c2ccccc2)NC(=S)NC1c1cc(Cl)ccc1OCC(=O)O (stereo not given)	0	2	21
CCOC(=O)COc1c(C#N)sc2c1c(=O)n(-c1ccccc1)c(=S)n2-c1ccccc1	.	-1	112*
C[C@H]1CN([C@@H](C)CO)C(=O)c2cc(NS(=O)(=O)c3ccc(F)cc3)ccc2O[C@@H]1CN(C)Cc1ccc(-c2ccccc2)cc1	.	0	100*
COc1ccc(OC)c(NC(=O)CSc2nnnn2-c2ccccc2)c1	-4	-2	10
CC(O)c1cncc2c(=O)n3c(cc12)-c1[nH]c2ccccc2c1CC3 (stereo not given)	?	0	49
Cc1cc(C2(c3cc(C)c(N)c(C)c3)CCCCC2)cc(C)c1N	.	-1	122*
C[C@@H]1CCCCO[C@@H](CN(C)Cc2ccccc2)[C@@H](C)CN([C@H](C)CO)C(=O)c2cc(NC(=O)CCCCCC(=O)Nc3ccccc3N)ccc2O1	.	1	54
Cc1c(CCC(=O)O)c(=O)oc2cc(O)c(Cl)cc12	-1	4	12
CCCN(CCC)C(=O)c1cccc2c1-c1ccccc1C2=O	.	0	27
N=c1oc2ccccc2cc1C(=O)Nc1ccc(F)cc1	.	-2	120*
C[C@H]1CN([C@@H](C)CO)C(=O)Cc2cc(NC(=O)Nc3cccc4ccccc34)ccc2O[C@@H]1CN(C)Cc1ccccc1	4	2	50
O=C(CSc1nc2ccccc2c(=O)n1-c1ccccc1)Nc1ccc(Br)cc1Cl	3	-3	38
COC(=O)c1cc(NC(=O)CSC2=NCCS2)cc(C(=O)OC)c1	0	.	93*
O=C(O)c1nn(-c2ccccc2)c2c1CCc1occc1-2	.	2	7
CCCC1C2C(=O)N(c3ccccc3)C(=O)C2ON1c1ccc(Cl)c(Cl)c1 (stereo not given)	-2	1	7
Cc1ccc(S(=O)(=O)Nc2ccc3c(c2)CC(=O)N([C@@H](C)CO)C[C@H](C)[C@H](CN(C)Cc2ccc(-c4ccccc4)cc2)O3)cc1	10	.	49
C[C@H]1CN([C@@H](C)CO)C(=O)c2cccc(NS(=O)(=O)c3ccc(Cl)cc3)c2O[C@H]1CN(C)Cc1ccc(C(=O)Nc2ccccc2N)cc1	.	-1	118*
O=C(CC1(O)C(=O)Nc2ccc(I)cc21)c1ccccn1 (stereo not given)	-1	.	90*
C[C@H](CO)N1C[C@H](C)[C@@H](CN(C)CC2CCCCC2)Oc2ccc(NC(=O)CCCCCC(=O)Nc3ccccc3N)cc2C1=O	.	1	26
C[C@@H]1CN([C@H](C)CO)C(=O)Cc2cc(NS(=O)(=O)c3ccc(F)cc3)ccc2O[C@H]1CN(C)CC1CC1	-2	1	18
Cc1c(C#N)c2ccccc2n1CC(=O)NCCc1c[nH]c2ccccc12	3	.	18
COc1ccc(NC(=O)CSc2cc(C)c3cccc(C)c3n2)cc1	1	-6	105*
CCn1c(SCC(=O)Nc2cc3oc4ccccc4c3cc2OC)nnc1-c1cccnc1	2	.	29
C[C@@H]1CN([C@@H](C)CO)C(=O)Cc2cc(NC(=O)Nc3cccc4ccccc34)ccc2O[C@@H]1CN(C)Cc1ccc2c(c1)OCO2	2	-1	97*
COc1ccc(C(C)(C)C)cc1S(=O)(=O)NC1CC(C)(C)NC(C)(C)C1	-1	5	-7
SMILES	STK33 kin inh	PD-1 reversal	NOMO-1 viab
CCOC(=O)c1cnn(-c2ccccc2)c1NC(=O)C(C)(C)C	-3	0	26
COc1cc([N+](=O)[O-])ccc1NC(=S)Nc1nn(Cc2ccc(Cl)cc2Cl)cc1Cl	0	.	23
COc1ccc(NC(=O)Nc2cccc3c2O[C@@H](CN(C)Cc2ccc(C(=O)Nc4ccccc4N)cc2)[C@H](C)CN([C@@H](C)CO)C3=O)cc1	.	0	126*
Cc1cccc(OCC(=O)Nc2ccc(Cl)c(-c3nc4ccc(C)cc4o3)c2)c1	1	.	29
O=C(CSc1nnnn1-c1ccccc1)Nc1ccc2c(c1)OCCO2	0	.	-13
O=C(/C=C/c1ccccc1)CC(O)CCc1ccccc1 (stereo not given)	-5	1	26
O=C(O)c1ccc(CNC(=O)c2cccnc2C(=O)O)cc1	-2	0	19
C[C@H]1CN([C@@H](C)CO)C(=O)Cc2cc(NC(=O)C3CC3)ccc2O[C@@H]1CN(C)Cc1ccc(C(=O)Nc2ccccc2N)cc1	.	0	55
Cc1ccc(S(=O)(=O)N2C(=O)CCC2C(=O)Nc2cccc(Br)c2)cc1 (stereo not given)	-2	.	-20
COc1ccc(CN(C)C[C@H]2Oc3c(NC(=O)Nc4cccc5ccccc45)cccc3C(=O)N([C@H](C)CO)C[C@H]2C)cc1	.	-1	46
C[C@H]1CN([C@@H](C)CO)C(=O)c2cccc(NC(=O)NC3CCCCC3)c2O[C@H]1CN(C)S(=O)(=O)c1ccc(Cl)cc1	.	-7	98*
C[C@@H]1CN([C@@H](C)CO)C(=O)c2cc(NC(=O)Nc3ccccc3)ccc2O[C@@H]1CN(C)Cc1ccc(Cl)c(Cl)c1	.	0	112*
COC(=O)c1sccc1NC(=O)c1cc(-c2ccccn2)nc2ccc(Br)cc12	-3	2	10
CCN(CC)C(=O)[n+]1ccc(OC)cc1	.	-1	61
C[C@@H]1O[C@@H](OC[C@H]2O[C@@H](Oc3cc(O)c4c(c3)OC(c3ccc(O)cc3)CC4=O)[C@H](O)[C@@H](O)[C@@H]2O)[C@H](O)[C@H](O)[C@H]1O (stereo not given in full)	4	1	2
Cn1c(=O)c([N+](=O)[O-])c(NCc2ccco2)c2ccccc21	3	.	.
O=C(/C=C/c1ccccc1)Oc1ccccc1	.	-4	48
O=C(c1ccccc1)c1cccc(N=Cc2c(O)[nH]c(=O)[nH]c2=O)c1	.	1	-15
C[C@@H]1CN([C@@H](C)CO)C(=O)Cc2cc(NC(=O)Nc3cccc4ccccc34)ccc2O[C@@H]1CN(C)Cc1ccc(-c2ccccc2)cc1	1	-1	52
C[C@@H]1CN([C@H](C)CO)C(=O)Cc2cc(NS(=O)(=O)c3ccccc3)ccc2O[C@@H]1CN(C)Cc1ccc(Oc2ccccc2)cc1	5	-4	?
CN1CCN(CCCN2c3ccccc3Sc3ccc(C(F)(F)F)cc32)CC1	2	.	112*!
O=C(OC[C@H]1O[C@@H](Oc2ccc(O)cc2COC(=O)C2(O)C=CCCC2=O)[C@H](O)[C@@H](O)[C@@H]1O)c1ccccc1 (stereo not given in full)	-5	.	.
CC(Oc1ccc(C(C)(C)C)cc1)c1nc(-c2cccnc2)no1 (stereo not given)	0	-6	81*
COC(=O)c1cc(NC(=O)CC2Sc3ccccc3NC2=O)cc(C(=O)OC)c1 (stereo not given)	8	.	113*
C[C@@H]1CN([C@H](C)CO)C(=O)Cc2cc(NS(=O)(=O)c3ccc(F)cc3)ccc2O[C@H]1CN(C)Cc1ccncc1	-1	.	6
O=c1[nH]c(=S)[nH]c(O)c1C=Nc1cccc(O)c1	.	0	11
